Source: PubChem
The list is not random: actives were taken first. Their share in the collection is about 12%.
JMJD2A Tudor – inhibitors of human JMJD2A Tudor domain; O75164; AlphaScreen JMJD2A-Tudor / H3K4me3 peptide binding; Potency, µM (highest dose often 114 µM), without a hit: at the top dose activity change, negative = inhibition, actives largely listed as inhibitors; 390,000 tested, 4.4% active; AID 504339; note: % is set by controls: 0 for no effect and ±100 for the full control effect; nearly all actives have a fitted effect of over 50% in size
G9a inh – G9a (human) methyltransferase inhibition. Q96KQ7. G9a H3K9 monomethylation, AlphaScreen, 2 h. Potency, µM (doses to about 102 µM), without a hit: top-dose activity, negative = inhibition, hits mostly inhibitors. 350,000 tested, 8.8% active. AID 504332; note: % is set by controls: 0 for no effect and ±100 for the full control effect; nearly all actives have a fitted effect of over 75% in size
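Methyltransferase reactions run at room temperature for 2 h (20 nM enzyme, 500 nM biotin-H3K9 peptide, 20 uM SAM) after a 15 min compound preincubation; product detected by AlphaScreen beads and anti-H3K9me1 antibody.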
HP1b binding inh – blocks HP1-beta chromodomain binding to methylated histone tails; P83916; AlphaScreen HP1-beta / biotin-H3K9me3 peptide binding; Potency, µM (titrated, usually from 114 µM), for the others: at the top dose activity change, negative = inhibition, actives largely listed as inhibitors; 390,000 tested, 0.56% active; note: nearly all actives have a fitted effect of over 70% in size
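HP1-beta protein (50 nM final) preincubated 30 min at room temperature with biotinylated H3(1-18)K9me3 peptide (50 nM) in PBS pH 7.4, 0.01% Tween-20, then compound added for 30 min. AlphaScreen streptavidin donor/nickel chelate acceptor beads (10 ug/mL final), 30 min dark, luminescence read.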
L3MBTL1 block – blocks human L3MBTL1 | Q9Y468 | AlphaScreen L3MBTL1–H3K9me1 peptide binding | Potency, µM (series often up to 57.1 µM), for inactives: top-dose activity, negative = inhibition, usual class: inhibitors | 230,000 tested, 0.66% active | AID 485360; note: % is set by controls: 0 for no effect and ±100 for the full control effect; nearly all actives have a fitted effect of over 60% in size
Target sequence (Q9Y468 whole entry, looked up): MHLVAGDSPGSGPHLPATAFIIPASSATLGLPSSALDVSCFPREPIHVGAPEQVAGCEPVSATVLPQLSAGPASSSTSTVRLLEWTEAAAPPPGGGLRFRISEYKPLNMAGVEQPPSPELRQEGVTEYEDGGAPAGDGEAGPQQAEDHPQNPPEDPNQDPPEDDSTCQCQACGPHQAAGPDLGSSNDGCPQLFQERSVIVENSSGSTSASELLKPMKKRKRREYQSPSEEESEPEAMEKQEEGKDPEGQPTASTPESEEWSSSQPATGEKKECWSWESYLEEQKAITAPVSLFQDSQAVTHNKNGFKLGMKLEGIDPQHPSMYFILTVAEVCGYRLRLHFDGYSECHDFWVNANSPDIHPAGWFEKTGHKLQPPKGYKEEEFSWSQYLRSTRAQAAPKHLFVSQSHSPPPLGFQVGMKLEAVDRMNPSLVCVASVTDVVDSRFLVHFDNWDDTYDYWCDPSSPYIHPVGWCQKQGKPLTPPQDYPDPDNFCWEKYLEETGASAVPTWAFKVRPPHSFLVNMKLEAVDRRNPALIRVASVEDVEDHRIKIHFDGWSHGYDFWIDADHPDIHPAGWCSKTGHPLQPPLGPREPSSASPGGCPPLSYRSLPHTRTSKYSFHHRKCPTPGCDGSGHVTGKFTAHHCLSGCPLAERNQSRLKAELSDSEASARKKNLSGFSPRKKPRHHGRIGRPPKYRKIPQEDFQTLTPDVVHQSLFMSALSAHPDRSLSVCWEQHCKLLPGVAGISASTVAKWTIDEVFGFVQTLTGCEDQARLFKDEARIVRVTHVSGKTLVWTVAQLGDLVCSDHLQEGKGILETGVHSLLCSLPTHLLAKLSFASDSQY
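Read-out is AlphaScreen signal from streptavidin donor and nickel chelate acceptor beads (10 ug/mL final each) bridging L3MBTL1 (50 nM) and biotinylated K9-monomethylated H3(1-15) peptide (75 nM), after 30 min compound exposure at room temperature.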
BAZ2B block – blocks human BAZ2B; Potency, µM (titrated, usually from 114 µM), without a hit: at the top dose activity change, negative = inhibition, most hits filed as inhibitors; AID 504333; 360,000 tested, 4.4% active; AlphaScreen BAZ2B-H3K14Ac peptide displacement; Q9UIF8; note: % is set by controls: 0 for no effect and ±100 for the full control effect; nearly all actives have a fitted effect of over 60% in size
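Protein-peptide AlphaScreen: BAZ2B 50 nM, b-H3K14Ac 50 nM, 1x PBS pH 7.4 + 0.01% Tween-20. Preincubation 30 min RT; cpd 30 min RT (top 110 uM); beads 20 min RT, light-protected.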
Sfp inh – Sfp phosphopantetheinyl transferase inhibition | Q9F4F7 | Biochemical Sfp PPTase activity, qHTS | Potency, µM, without a hit: largest response in the series, negative = inhibition, usual class: inhibitors | 310,000 tested, 3.5% active | AID 1490;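 note: the enzyme is Sfp with the accession as filed and its product quenches rhodamine fluorescence; 0% = enzyme reaction without inhibitor and -100% = no enzyme wells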
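Fluorescence-quenching assay with 15 nM Sfp, 5 uM rhodamine-CoA and 12.5 uM BHQ-2-labelled ybbR peptide in pH 7.6 Hepes/MgCl2 buffer. Enzyme was pre-incubated with compound for 15 min at room temperature. Rate was taken from the 30-min fluorescence change (525/598 nm).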
Numbers without * were called inactive; ? = inconclusive; / = no result shown; [ ] = remark or other dose. Calls come from the whole dose curve; as a rule, active = well fitted curve in the direction sought with a large enough effect; inconclusive = small, poorly fitted or top-dose-only effect, or another doubt; inactive = no such curve, though single readings can be large; an effect the other way counts as inactive or inconclusive. Potency is the fitted concentration of half-maximal effect.

SMILES | JMJD2A Tudor | G9a inh | HP1b binding inh | L3MBTL1 block | BAZ2B block | Sfp inh
Cc1ccc(C(=O)OCC(=O)c2ccc(CC(=O)N3CCOCC3)s2)cc1C | ? | ? | 19% | ? | 50µM* | /
CCc1ccccc1SCc1noc(C(=O)NCC2CCCO2)c1C(=O)O (configuration not stated) | -4% | -2%[0.0925 µM] | 54% | 7% | -33% | -6%
Cn1c(NCc2ccccc2F)nc2ccccc21 | -7% | -5%[59 µM] | 24% | / | 1% | /
Cc1nc(-c2ccccc2)cn(O)c1=O | 28µM* | ? | 6% | 8% | 79µM* | -26%
CO/C([O-])=N/c1c[n+](-c2ccc(C)cc2)no1 | -23% | 20µM* | 32% | 7% | 7% | 10%
COc1ccccc1OCCn1c(C(C)Oc2ccccc2)nc2ccccc21 (configuration not stated) | -11% | ? | 37% | / | -4% | /
C=CCn1c(CSc2ccc(C)cc2)n[nH]c1=S | 12% | 8.9µM* | 63% | / | -25% | -6%
Cc1ccc(S(=O)(=O)n2ccc3c(OCCOCCNCc4ccc(F)cc4)cccc32)cc1 | -32% | ? | -3% | / | -34% | 71µM*
COc1cc(OC)c(NC(=O)CC(c2cccs2)N2Cc3ccccc3C2=O)cc1Cl (configuration not stated) | -27% | -41%[59 µM] | 12% | / | ? | /
O=C(C[n+]1ccccc1)N/N=C/c1c(F)cccc1Cl | -11% | -4% | 28% | / | 56µM* | 0%
CCOC(=O)CN1CC23C=CC(O2)C(C(=O)NC2CCCC2)C3C1=O (configuration not stated) | -6% | 45µM* | 44% | -1% | 25% | ?
CCOc1cc(-c2ccc(OC(=O)c3ccc(C)cc3)c(OC)c2)cc(=O)c2c(C)oc(C)c12 | ? | ? | 5% | / | 40µM* | /
C=CCN1C(=O)c2ccc(C(=O)N(C)Cc3ccc(C)o3)cc2C1=O | -12% | -11%[2.33 µM] | 26% | 32% | -26% | /
N#CC1=C2SCN(C3CCCCC3)CN2C(=O)CC1c1ccc(Cl)cc1 (configuration not stated) | 16µM* | 2µM* | ? | / | / | /
CC(=O)OC[C@H]1O[C@@H](CCO/N=C2/[C@H]3O[C@@H]3[C@@H](O)[C@H]3[C@H]2CCn2c(=O)n(-c4ccccc4)c(=O)n23)C=C[C@@H]1OC(C)=O | / | / | / | / | / | -2%
COc1cc(/C=C2\C(=O)N(c3ccccc3)N=C2C)ccc1Oc1ccc([N+](=O)[O-])cc1[N+](=O)[O-] | 25µM* | ? | ? | -22% | 45µM* | -7%
CCN(CCNC(=O)CN1CCN(Cc2ccc(Cl)cc2)C1=O)c1ccccc1 | -25% | 11µM* | -12% | / | ? | -6%
CCC(=O)OCc1cnc(C)c2oc(=O)c(C(=O)Nc3ccc(CC)cc3)cc12 | 3% | 21%[59 µM] | 32% | / | 1% | /
COC(=O)CN1C(=O)CSc2ccc(S(=O)(=O)N3CCOCC3)cc21 | 2% | ? | 54% | / | 0% | /
COc1ccc(N2C(=O)CC(Sc3nc4ccccc4s3)C2=O)cc1 (configuration not stated) | -3% | 25µM* | 41% | 15% | -21% | 7%
CC(=O)Nc1cccc(NC(=S)Nc2ccc(F)cc2F)c1 | -23% | ? | 21% | ? | 10% | 40µM*
CC(OC(=O)CCc1nc2ccccc2[nH]c1=O)c1ccccc1 (configuration not stated) | -24% | 5% | 0% | -3% | -11% | -3%
C=CCNC(=O)/C(C#N)=C/c1c(C)nn(-c2ccccc2)c1Cl | -13% | -26%[59 µM] | 46% | -15% | -2% | 79µM*
CN(C)CCN(Cc1ccco1)C(=O)c1oc2ccccc2c1NC(=O)COc1ccccc1 | 28µM* | 45µM* | ? | / | ? | 0%
CCC(C)NCCOCCOc1cc(C)c(Cl)c(C)c1 (configuration not stated) | 4µM* | ? | ? | 6% | 79µM* | 16%
SMILES | JMJD2A Tudor | G9a inh | HP1b binding inh | L3MBTL1 block | BAZ2B block | Sfp inh
Cc1ccc(CNC(=O)CCc2c(C)nc3nc(C)nn3c2C)cc1 | -12% | 8%[59 µM] | 36% | / | 6% | /
O=C(Nc1cccc(NC(=O)c2cncc(Br)c2)c1)c1cncc(Br)c1 | -9% | 45µM* | 44% | -2% | -4% | -12%
CNC(=S)N=Nc1c(O)[nH]c2ccccc12 | -18% | 1%[59 µM] | 8% | -15% | -2% | ?
CCc1nn(CC(=O)N2CCN(c3cccc(C)c3C)CC2)c(=O)c2cc3sccc3n12 | 7% | -3%[59 µM] | 39% | / | 2% | /
Cn1ccnc1SCC(=O)Nc1cccc2ccccc12 | -14% | -3%[12.7 µM] | 23% | -1% | -30% | 2%
OCCN(C=NC1=NN(c2cccc(C(F)(F)F)c2)CC1)CCO | ? | / | -9% | -4% | -8% | -12%
Cc1ccc(C2C(C#N)=C(N)Oc3n[nH]c(-c4cccnc4)c32)o1 (configuration not stated) | -8% | 79µM* | 31% | / | ? | 4%
CCc1nn2c(=O)cc(COC(=O)c3ccccc3NC(=O)COc3ccc(C)c(C)c3)nc2s1 | -2% | -2%[12.7 µM] | 32% | / | -8% | /
CN(C)c1ccc(/C=N/Nc2ccc(-n3ccnc3)nn2)cc1 | ? | ? | -1% | / | 18µM* | 45µM*
CCN(CC)S(=O)(=O)c1cccc(NC(=O)C2CC(=O)N(c3ccc4c(c3)OCCO4)C2)c1 (configuration not stated) | -21% | 50µM* | -13% | -2% | -3% | /
C/C(=N\Nc1ccc2nncn2n1)c1ccccn1 | 22µM* | 4% | 27% | 25µM* | 8.9µM* | 4%
COc1ccccc1N1CCN(C(=O)NC23CC4CC(CC(C4)C2)C3)CC1 | -14% | 79µM* | 24% | -3% | -15% | 13%
Cc1ccccc1N(C(=O)c1csnn1)C(C(=O)NC(C)(C)C)c1cccs1 (configuration not stated) | 10µM* | -30% | ? | -17% | -27% | 10%
CCOC(=O)c1ccc(N2C(=O)c3n[nH]c(-c4ccco4)c3C2c2cccc(O)c2)cc1 (configuration not stated) | ? | ? | -20% | / | / | /
CCN(c1ccccc1)c1nnc(NC(=O)Nc2ccc(Br)cc2F)s1 | -3% | -43%[59 µM] | 66% | / | 3% | /
CCCCNC(=O)c1sc(=S)n2c1[nH]c(=O)c1ccc(C(=O)NCCc3ccc(OC)c(OC)c3)cc12 | -26% | 25µM* | -23%[57 µM] | / | ? | 12%
Cn1c(=O)c(-c2cccs2)nc2cnc(Oc3ccccc3)nc21 | / | -1%[12.7 µM] | / | / | / | 9%
Cc1cccc(N2C(=O)CS(=O)(=O)C23C(=O)N(C)c2ccccc23)c1 (configuration not stated) | -10% | -24%[59 µM] | 30% | / | 8%[57.1 µM] | /
